The structures appear in SMILES notation. Inconclusive results are not listed. The source made the active and inactive calls. Calls come from the whole dose curve; as a rule, active = well fitted curve in the direction sought with a large enough effect; inconclusive = small, poorly fitted or top-dose-only effect, or another doubt; inactive = no such curve, though single readings can be large; an effect the other way counts as inactive or inconclusive.

The nature of assay [1]: HPAF-II Cancer Cell Toxicity qHTS against the NCATS CANVASS Library (AID 1347346). Note: nearly all actives have a fitted effect of over 55% in size. Note: potency is the fitted concentration of half-maximal effect. Particulars: HPAF-II viability, CellTiter-Glo ATP luminescence, 72 h; series mostly up to 38.3 µM. In a few lines:
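1000 HPAF-II cells/well; 4 h pre-incubation; 11-pnt compound titration; 72 h, 37 degrees C/5% CO2; CellTiter-Glo, 15 min RT; luminescence read.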

The nature of assay [2]: UWB1.289 Cancer Cell Toxicity qHTS against the NCATS CANVASS Library (AID 1347347). Note: nearly all actives have a fitted effect of over 60% in size. Particulars: UWB1.289 viability, CellTiter-Glo luminescence, 72 h; series mostly up to 38.3 µM. In a few lines: (§1)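 1000 cells/well seeded and rested 4 h at 37 °C before pin transfer of compounds in an 11-pnt series. Exposure 72 h at 37 °C/5% CO2; viability by CellTiter-Glo luminescence after 15 min at room temperature.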

Assay [3] in a line: OV-SAHO Cancer Cell Toxicity qHTS against the NCATS CANVASS Library (AID 1347348). Note: nearly all actives have a fitted effect of over 55% in size. The conditions noted are these: OV-SAHO viability, CellTiter-Glo luminescence, 72 h; series mostly up to 38.3 µM. The gist of the method: as §1
Assay [4] is described as follows: SW1088 Cancer Cell Toxicity qHTS against the NCATS CANVASS Library (AID 1347350). Note: nearly all actives have a fitted effect of over 75% in size. Particulars: SW1088 viability, CellTiter-Glo luminescence, 72 h; series mostly up to 38.3 µM. The gist of the method: as §1
Assay [5] in a line: U-118MG Cancer Cell Toxicity qHTS against the NCATS CANVASS Library (AID 1347351). The conditions noted are these: U-118MG viability, CellTiter-Glo luminescence, 72 h; series mostly up to 38.3 µM. In a few lines: as §1
Assay [6] is described as follows: COV-362 Cancer Cell Toxicity qHTS against the NCATS CANVASS Library (AID 1347352). Particulars: COV-362 viability, CellTiter-Glo luminescence, 72 h; series mostly up to 38.3 µM. The gist of the method: (§2)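 1000 cells/well, 4 h pre-incubation 37 °C/5% CO2; 11-pnt titration; 72 h; CellTiter-Glo 15 min RT, luminescence.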
Assay [7] in a line: A2780 Cisplatin Sensitive Ovarian Cancer Cell Toxicity qHTS against the NCATS CANVASS Library (AID 1347353). Note: nearly all actives have a fitted effect of over 60% in size. Particulars: A2780 ovarian cancer viability, ATPLite luminescence, 72 h; series mostly up to 46.1 µM. In a few lines:
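750 cells/well, 4 h settle; 11-pt cpd titration; 72 h, 37 °C, 5% CO2; ATPLite 10 min RT; luminescence read.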

A short description of assay [8]: UWB1.289-WTBRCA1 Cancer Cell Toxicity qHTS against the NCATS CANVASS Library (AID 1347354). The conditions noted are these: UWB1.289-WTBRCA1 viability, CellTiter-Glo luminescence, 72 h; series mostly up to 38.3 µM. In a few lines: as §2
Assay [9] in a line: HEK-293 Cancer Cell Toxicity qHTS against the NCATS CANVASS Library (AID 1347355). Note: nearly all actives have a fitted effect of over 65% in size. The conditions noted are these: HEK-293 viability, CellTiter-Glo luminescence, 72 h; series mostly up to 46.1 µM. In a few lines: as §2
Assay [10] in a line: HPAF-II 24hr Apoptosis Induction qHTS against the NCATS CANVASS Library (AID 1347356). Particulars: HPAF-II caspase-3/7 Caspase-Glo luminescence; series mostly up to 46.1 µM. The gist of the method: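 500 HPAF-II cells/well; compounds in 11-pnt qHTS; 24 h, 37 C/5% CO2; Caspase-Glo 3/7 added, 15 min RT dark; luminescence read. Doxorubicin control.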
The nature of assay [11]: HEK293 18hr Apoptosis Induction qHTS against the NCATS CANVASS Library (AID 1347357). Particulars: HEK293 caspase-3/7 Caspase-Glo luminescence; series mostly up to 46.1 µM. The gist of the method:
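Natural products applied to HEK293 for 18 hr; Caspase-Glo 3/7 readout.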

Assay [12] in a line: HPAF-II 12hr Apoptosis Induction qHTS against the NCATS CANVASS Library (AID 1347358). Particulars: HPAF-II caspase-3/7 Caspase-Glo luminescence; series mostly up to 46.1 µM. The gist of the method:
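Caspase-Glo 3/7 luminescence (DEVD substrate) reports caspase activity in HPAF-II cells after 12 h compound treatment at 37 degrees C. Compounds were tested in an 11-point series. Doxorubicin served as control.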

Assay [13] in a line: HEK293 24hr Apoptosis Induction qHTS against the NCATS CANVASS Library (AID 1347359). The conditions noted are these: HEK293 caspase-3/7 activation, Caspase-Glo luminescence; series mostly up to 46.1 µM. The gist of the method: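 Caspase-3/7 activation measured as luminescence from the DEVD-based Caspase-Glo reagent, 15 min at room temperature, following 24-hour compound treatment of HEK293 cells.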

Assay [14] is described as follows: HPAF-II 18hr Apoptosis Induction qHTS against the NCATS CANVASS Library (AID 1347360). The conditions noted are these: HPAF-II caspase-3/7 luminescence; series mostly up to 46.1 µM. In a few lines:
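Luminescent DEVD-substrate signal, proportional to caspase activity, is measured in HPAF-II cells after 18-hour treatment across a concentration series; doxorubicin serves as control.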

Assay [15] in a line: HEK293 12hr Apoptosis Induction qHTS against the NCATS CANVASS Library (AID 1347361). Particulars: HEK293 caspase-3/7 Caspase-Glo luminescence; series mostly up to 46.1 µM. In a few lines:
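Luminescent caspase-3/7 signal, proportional to enzyme activity, was recorded from HEK293 cultures in DMEM + 10% FBS treated for 12 hours with titrated natural products (11 points). Doxorubicin (0.1nM - 4uM) served as control.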

The subject of assay [16] is NAD(P)H diaphorase (Clostridium kluyveri). Kind of assay: Diaphorse counterscreen qHTS: Assay Interference Panel against the NCATS CANVASS Library (AID 1347362). The conditions noted are these: Diaphorase enzyme, resazurin to resorufin fluorescence; series mostly up to 57.5 µM. In a few lines: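 Counterscreen for coupling-enzyme interference: resorufin fluorescence from resazurin/NADH turnover, read after 5 min at room temperature. Compounds were tested over an 11-point series after 15 min dark preincubation with diaphorase in PBS-Tween.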

The target in assay [17] is Luciferin 4-monooxygenase (Photinus pyralis) (UniProt P08659). Kind of assay: Firefly luciferase counterscreen qHTS: Assay Interference Panel against the NCATS CANVASS Library (AID 1347363). The conditions noted are these: purified firefly luciferase, luminescence inhibition, 5 min; series mostly up to 57.5 µM. The gist of the method:
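Luminescence inhibition readout: compounds (11-point qHTS) sat 15 min at room temperature with substrate mix (0.013 mM luciferin and ATP), then firefly luciferase was added and signal read 5 min later.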

Assay [18] can be described thus: KB-8-5-11 Cancer Cell Toxicity qHTS against the NCATS CANVASS Library (AID 1347364). Note: nearly all actives have a fitted effect of over 75% in size. The conditions noted are these: KB-8-5-11 MDR cells viability, CellTiter-Glo, 72 h; series mostly up to 46.1 µM. In a few lines:
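CellTiter-Glo luminescence after 72 h exposure; 500 KB-8-5-11 cells/well, DMEM/10% FBS, 37C, 5% CO2; compounds in 11-pt qHTS. Follow-up confirmation included medium with 1uM tariquidar.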

Assay [19] is described as follows: SDT Cancer Cell Toxicity qHTS against the NCATS CANVASS Library (AID 1347365). Note: nearly all actives have a fitted effect of over 60% in size. The conditions noted are these: SDT dog glioma viability, ATP luminescence, 72 h; series mostly up to 46.1 µM. The gist of the method: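 Luminescent ATP read-out (CellTiterGlo) after 72 hr compound exposure of dog glioma SDT cells, 500 per well. Eleven-point titrations; bortezomib titration run alongside as control.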

A short description of assay [20]: KB-3-1 Cancer Cell Toxicity qHTS against the NCATS CANVASS Library (AID 1347366). Note: nearly all actives have a fitted effect of over 75% in size. Particulars: KB-3-1 viability, CellTiter-Glo luminescence, 72 h; series mostly up to 46.1 µM. The gist of the method:
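Cytotoxicity toward KB-3-1 cells (500/well, DMEM + 10% FBS) was scored by CellTiter-Glo luminescence following 72 hr exposure at 37C, with bortezomib titrated as control.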

Sequence of Luciferin 4-monooxygenase (Photinus pyralis) (P08659 whole entry, looked up): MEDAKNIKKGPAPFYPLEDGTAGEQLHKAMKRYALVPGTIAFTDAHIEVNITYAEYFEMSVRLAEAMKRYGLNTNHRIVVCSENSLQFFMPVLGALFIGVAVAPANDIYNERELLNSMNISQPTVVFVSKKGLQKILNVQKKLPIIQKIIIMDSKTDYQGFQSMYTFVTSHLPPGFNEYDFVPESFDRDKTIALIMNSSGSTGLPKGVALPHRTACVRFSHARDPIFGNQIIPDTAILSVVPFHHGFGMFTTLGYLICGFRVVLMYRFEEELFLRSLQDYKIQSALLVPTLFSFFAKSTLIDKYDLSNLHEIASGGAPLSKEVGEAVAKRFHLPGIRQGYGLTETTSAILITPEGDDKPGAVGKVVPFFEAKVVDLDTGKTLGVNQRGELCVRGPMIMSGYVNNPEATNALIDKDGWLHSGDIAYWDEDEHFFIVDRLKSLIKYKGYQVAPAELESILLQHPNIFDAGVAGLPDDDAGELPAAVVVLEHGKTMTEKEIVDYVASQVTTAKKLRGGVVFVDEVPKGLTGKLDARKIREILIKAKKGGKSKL

Take `CC1=C2C(=O)O[C@@H](c3ccoc3)[C@]2(C)CCC1`: the Potency entry in assay [1] was “inactive”. The call in assay [2], in [3], in [4], in assay [5], in assay [6] and in assay [7] was inactive. The molecule was classed as inactive in [8], in assay [9], in [10], in [11], in assay [12] and in assay [13]. The call in assay [14], in [15], in assay [16], in assay [17], in assay [18] and in assay [19] was inactive. Also, the molecule was classed as inactive in [20].
For the molecule `C/C=C/C=C/C(CC(=O)O)Nc1ccc(C=O)cc1` (centres undefined), the Potency in assay [1] is 3.75 µM (active). Moreover, the molecule was classed as inactive in assay [3], in assay [4], in assay [5], in assay [6], in assay [7] and in assay [8]. Further, the outcome in assay [9], in assay [10], in [11], in assay [12], in [13] and in assay [14] was inactive. Moreover, the outcome in assay [15], in assay [16], in assay [17], in assay [18], in assay [19] and in assay [20] was inactive.

(Values after PubChem BioAssay (NCATS).)
